Values joined by “and” are separate entries in the source; they are usually repeats but may differ in a detail not shown here. Equal entries are not always repeated. Records with an inconclusive call do not appear. Some structures have more than one record in an assay (separate samples or runs), and their calls can disagree. Active and inactive are the calls of the source. Unless noted, calls come from the whole dose curve; as a rule, active = well fitted curve in the direction sought with a large enough effect in the repeat runs; inconclusive = weak or mixed curves; inactive = no such curve, though single readings can be large; an effect the other way counts as inactive or inconclusive.

Test [1] can be described thus: qHTS assay to identify small molecule phospholipidosis (PLD) inducers (AID 1259344; active = well fitted curve in the direction sought with a large enough effect; an effect the other way counts as inactive or inconclusive; note: potency is the fitted concentration of half-maximal effect). Put shortly:
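Read-out is LipidTOX Red fluorescence (ex 595/em 615) imaged in HepG2 cells after 24 h compound exposure at 37 C, with Hoechst nuclear counterstain (ex 352/em 461) allowing per-cell normalisation.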

Test [2] can be described thus: qHTS assay to identify small molecule HDAC inhibitors (AID 1259364).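 Note: wild-type HCT-116 cells with endogenous class I/II HDAC activity; top concentration of the series differs between compounds; nearly all actives have a fitted effect of over 45% in size.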 Put shortly:
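Cells (HCT-116, wild type) are seeded at 1,500 per well, incubated overnight, treated with compound in DMSO for 2 hr, then developed with HDAC-Glo I/II reagent for 30 min at room temperature.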

Test [3] can be described thus: qHTS assay to identify small molecule HDAC inhibitors - cell viability counter screen (AID 1259365). Note: series mostly up to about 92 µM; nearly all actives have a fitted effect of over 50% in size. Put shortly: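 After overnight seeding at 1,500 cells per well, wild-type HCT-116 cultures took up compounds in DMSO for 2hr at 37 C. Viable cell content came from luminescence with CellTiter-Glo.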
Background: In qHTS, concentration-response curves come from the screen itself.

A short description of test [4]: qHTS assay to identify small molecule agonists of the sonic hedgehog signaling (Shh) pathway - cell viability counter screen (AID 1259366). Note: nearly all actives have a fitted effect of over 50% in size. Note: potency is the fitted concentration of half-maximal effect. Put shortly:
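Same-well cytotoxicity read. Gli1-Luc reporter 3T3 cells; compounds 24hr, 37C/5% CO2; CellTiter-Fluor fluorescence.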

Test [5] in a line: qHTS assay to identify small molecule antagonists of the sonic hedgehog signaling (Shh) pathway - cell viability counter screen (AID 1259367). Note: nearly all actives have a fitted effect of over 55% in size. Note: potency is the fitted concentration of half-maximal effect. Put shortly: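 Fluorescence read-out (CellTiter-Fluor, 1 hr at 37C) taken after 23 hr compound treatment of 3T3 Gli1-Luc cells stimulated with conditioned medium. Cells were seeded at 2,000 per well and pre-incubated 4 hr.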
A short description of test [6]: qHTS assay to identify small molecule antagonists of the sonic hedgehog signaling (Shh) pathway (AID 1259369; calls by dose curve; note: nearly all actives have a fitted effect of over 45% in size; note: potency is the fitted concentration of half-maximal effect). Put shortly: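 Cells are plated and held 4hr at 37 C, compounds (DMSO) are pinned in, conditioned medium is added to stimulate the pathway, and after 24hr luciferase reagent is added for 30min before luminescence is read.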
Test [7] is described as follows: qHTS assay to identify small molecule agonists of the estrogen receptor beta (ER-beta) signaling pathway - cell viability counter screen (AID 1259380). Note: nearly all actives have a fitted effect of over 30% in size. Note: potency is the fitted concentration of half-maximal effect. Put shortly: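 Cytotoxicity is measured in parallel with the reporter screen: after 16 hr compound exposure at 37C and a 2 hr LiveBLAzer step, CellTiter-Glo is added to the same ER-beta-UAS-bla HEK293T wells and luminescence read after 30 min.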

Test [8] in a line: qHTS assay to identify small molecule antagonists of the estrogen receptor beta (ER-beta) signaling pathway - cell viability counter screen (AID 1259382). Note: nearly all actives have a fitted effect of over 55% in size. Note: potency is the fitted concentration of half-maximal effect. Put shortly: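 Cytotoxicity counter screen multiplexed with the beta-lactamase antagonist assay: GripTite HEK293T ER-beta-bla cells were treated 16 hr with test chemicals in the presence of 1nM 17-beta-estradiol, and viability was measured by CellTiter-Glo.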

Test [9] has as its target Estrogen receptor (Homo sapiens) (UniProt P03372). The test is described as follows: qHTS assay to identify small molecule agonists of the estrogen receptor alpha (ER-alpha) signaling pathway in the presence of an antagonist (AID 1259383; calls by dose curve; note: top concentration of the series differs between compounds; nearly all actives have a fitted effect of over 15% in size). Put shortly:
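Agonist-mode confirmation in the presence of the ER antagonist ICI-182,780 at 10.0nM final. Breast-derived VM7Luc4E2 reporter cells were exposed to compounds for 22hr, and ERE-driven luciferase was quantified by luminescence.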

A short description of test [10]: qHTS assay to identify small molecule agonists of the sonic hedgehog signaling (Shh) pathway (AID 1259368; calls by dose curve;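 note: NIH/3T3-derived 3T3Gli1-Luc cells carrying a stable Gli1-driven firefly luciferase reporter; series mostly up to about 92 µM; nearly all actives have a fitted effect of over 15% in size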). Put shortly: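 Cells of a mouse NIH/3T3 clone stably expressing luciferase under the Gli1 transcriptional response element are exposed to test chemicals for 24 hr at 37 C. Pathway activation is detected as a rise in luminescence.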
Test [11] in a line: qHTS assay to identify small molecule agonists of the androgen receptor (AR) signaling pathway in the presence of an antagonist - cell viability counter screen (AID 1259379). Note: nearly all actives have a fitted effect of over 25% in size. Note: potency is the fitted concentration of half-maximal effect. Put shortly: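 Cytotoxicity is assessed by CellTiter-Fluor in MDA-kb2 cells carrying an MMTV-driven luciferase reporter. Cells receive 3.0uM nilutamide plus compounds at 15 concentrations and incubate 16 hr at 37C without CO2 before fluorescence reading.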

A short description of test [12]: qHTS assay to identify small molecule agonists of the estrogen receptor alpha (ER-alpha) signaling pathway in the presence of an antagonist - cell viability counter screen (AID 1259386).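 Note: cells exposed to compounds for 22 h at 37 °C before the viability read; nearly all actives have a fitted effect of over 30% in size.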 Note: potency is the fitted concentration of half-maximal effect. Put shortly: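 Cytotoxicity was measured in parallel with the ERE-luciferase agonist screen, in the same wells. The cells were VM7Luc4E2, which endogenously express ER-alpha, and treatment was with compounds plus 10.0nM ICI-182,780 for 22hr.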

Test [13] addresses Estrogen receptor (Homo sapiens) (UniProt P03372). The test is described as follows: qHTS assay to identify small molecule antagonists of the estrogen receptor alpha (ER-alpha) signaling pathway using the BG1 cell line in the presence of 0.1 nM 17-beta-estradiol (AID 1259244). Note: potency is the fitted concentration of half-maximal effect; nearly all actives have a fitted effect of over 50% in size. Put shortly:
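Antagonist mode: compounds in DMSO are pinned onto VM7Luc4E2 reporter cells, 0.1 nM final 17beta-estradiol is added, and after 22 h at 37C luciferase luminescence is measured with ONE-Glo.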

In test [14] the target is Estrogen receptor beta (Homo sapiens) (UniProt Q92731). Put plainly: qHTS assay to identify small molecule agonists of the estrogen receptor beta (ER-beta) signaling pathway (AID 1259377; active = well fitted activation curve with a large enough effect in the signal ratio in the repeat runs, not every such curve was filed as active; the % refers to the signal ratio). Put shortly:
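Read-out: beta-lactamase FRET fluorescence. Cell line: ER-beta-UAS-bla HEK293T in 2% charcoal-stripped FBS. Exposure: 16 hr at 37C. Substrate step: 2 h at room temperature.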

Test [15] is described as follows: qHTS assay to identify small molecule agonists or antagonists of the thyroid stimulating hormone receptor (TSHR) signaling pathway - wild type cell line counter screen (AID 1259384; calls by dose curve). Put shortly:
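Wild-type Hek293 cells, 800/well, 18 h at 37C, then compound with Ro20-1724 for 30 min RT. cAMP by HTRF (cAMP-d2/anti-cAMP cryptate), 1 h RT, fluorescence read. 15 concentrations, triplicates.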

The target of test [16] is Thyrotropin receptor (Homo sapiens) (UniProt P16473). Put plainly: qHTS assay to identify small molecule antagonists of the thyroid stimulating hormone receptor (TSHR) signaling pathway (AID 1259385; calls by dose curve; note: nearly all actives have a fitted effect of over 20% in size; note: potency is the fitted concentration of half-maximal effect). Put shortly:
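TSHR-HEK293 cells (800/well) plated 18 h, then compounds with Ro20-1724 and TSH at 1.5 ng/mL final, 30 min at room temperature. cAMP quantified by HTRF (cAMP-d2/anti-cAMP-cryptate, 1 h); 15 concentrations in triplicate.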

The target of test [17] is Progesterone receptor (Homo sapiens) (UniProt P06401). Put plainly: qHTS assay to identify small molecule agonists of the progesterone receptor (PR) signaling pathway (AID 1346784; calls by dose curve; note: nearly all actives have a fitted effect of over 30% in size). Put shortly: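 Compounds were tested for PR agonism in HEK 293T cells bearing a beta-lactamase gene under UAS control. Treatment lasted 16 hr at 37C; signal came from fluorescence of a FRET substrate.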

Test [18] deals with Androgen receptor (Homo sapiens) (UniProt P10275). Put plainly: qHTS assay to identify small molecule agonists of the androgen receptor (AR) signaling pathway in the presence of an antagonist (AID 1259381; calls by dose curve; note: nearly all actives have a fitted effect of over 15% in size). Put shortly:
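Agonist-mode confirmation screen: human MDA-kb2 cells stably expressing luciferase under an MMTV promoter bearing AR and GR response elements, co-treated with 3.0uM nilutamide (final). Luminescence measured after 16hr compound incubation.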

Chain of Estrogen receptor (Homo sapiens) (P03372 whole entry, looked up): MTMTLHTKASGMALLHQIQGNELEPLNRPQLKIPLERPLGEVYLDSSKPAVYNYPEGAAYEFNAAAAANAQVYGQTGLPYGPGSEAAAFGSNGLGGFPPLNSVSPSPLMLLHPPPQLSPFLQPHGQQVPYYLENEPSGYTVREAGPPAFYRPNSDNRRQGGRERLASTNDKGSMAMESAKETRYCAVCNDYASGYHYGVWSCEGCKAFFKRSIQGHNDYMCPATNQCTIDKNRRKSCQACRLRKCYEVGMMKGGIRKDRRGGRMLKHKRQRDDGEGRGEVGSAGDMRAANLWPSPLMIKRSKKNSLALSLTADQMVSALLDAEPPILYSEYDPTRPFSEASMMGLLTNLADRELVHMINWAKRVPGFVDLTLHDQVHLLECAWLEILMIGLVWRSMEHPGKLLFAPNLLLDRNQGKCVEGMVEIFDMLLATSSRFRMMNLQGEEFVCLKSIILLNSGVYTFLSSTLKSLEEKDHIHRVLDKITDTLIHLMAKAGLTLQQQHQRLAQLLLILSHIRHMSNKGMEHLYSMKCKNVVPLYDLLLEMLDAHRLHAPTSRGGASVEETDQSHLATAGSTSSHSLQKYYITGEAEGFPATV
Chain of Progesterone receptor (Homo sapiens) (P06401 whole entry, looked up): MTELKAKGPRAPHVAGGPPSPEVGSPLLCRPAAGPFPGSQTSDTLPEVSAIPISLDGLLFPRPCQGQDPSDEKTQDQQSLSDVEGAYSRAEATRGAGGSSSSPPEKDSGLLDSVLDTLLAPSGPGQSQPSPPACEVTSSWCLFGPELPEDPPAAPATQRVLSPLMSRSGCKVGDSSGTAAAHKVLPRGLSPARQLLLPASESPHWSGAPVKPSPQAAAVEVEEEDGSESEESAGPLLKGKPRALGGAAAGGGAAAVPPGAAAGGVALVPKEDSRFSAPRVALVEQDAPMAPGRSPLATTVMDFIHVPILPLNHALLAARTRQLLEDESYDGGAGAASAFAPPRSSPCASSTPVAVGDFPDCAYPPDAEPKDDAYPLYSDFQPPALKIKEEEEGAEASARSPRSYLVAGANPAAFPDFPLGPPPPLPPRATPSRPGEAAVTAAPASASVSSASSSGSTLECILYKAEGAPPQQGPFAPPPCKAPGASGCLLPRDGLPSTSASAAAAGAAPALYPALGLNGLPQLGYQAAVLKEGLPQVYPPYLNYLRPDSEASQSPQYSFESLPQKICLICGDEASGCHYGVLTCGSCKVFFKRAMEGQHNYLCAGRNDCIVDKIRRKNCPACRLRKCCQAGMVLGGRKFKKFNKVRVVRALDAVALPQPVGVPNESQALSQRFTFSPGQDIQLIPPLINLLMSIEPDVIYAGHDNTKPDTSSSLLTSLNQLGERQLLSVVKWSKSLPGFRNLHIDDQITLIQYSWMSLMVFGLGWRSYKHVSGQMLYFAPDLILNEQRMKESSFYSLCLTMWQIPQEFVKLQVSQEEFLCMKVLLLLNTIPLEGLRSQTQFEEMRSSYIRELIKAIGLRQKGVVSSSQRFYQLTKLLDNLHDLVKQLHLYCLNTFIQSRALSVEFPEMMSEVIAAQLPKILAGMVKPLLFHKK
Chain of Thyrotropin receptor (Homo sapiens) (P16473 whole entry, looked up): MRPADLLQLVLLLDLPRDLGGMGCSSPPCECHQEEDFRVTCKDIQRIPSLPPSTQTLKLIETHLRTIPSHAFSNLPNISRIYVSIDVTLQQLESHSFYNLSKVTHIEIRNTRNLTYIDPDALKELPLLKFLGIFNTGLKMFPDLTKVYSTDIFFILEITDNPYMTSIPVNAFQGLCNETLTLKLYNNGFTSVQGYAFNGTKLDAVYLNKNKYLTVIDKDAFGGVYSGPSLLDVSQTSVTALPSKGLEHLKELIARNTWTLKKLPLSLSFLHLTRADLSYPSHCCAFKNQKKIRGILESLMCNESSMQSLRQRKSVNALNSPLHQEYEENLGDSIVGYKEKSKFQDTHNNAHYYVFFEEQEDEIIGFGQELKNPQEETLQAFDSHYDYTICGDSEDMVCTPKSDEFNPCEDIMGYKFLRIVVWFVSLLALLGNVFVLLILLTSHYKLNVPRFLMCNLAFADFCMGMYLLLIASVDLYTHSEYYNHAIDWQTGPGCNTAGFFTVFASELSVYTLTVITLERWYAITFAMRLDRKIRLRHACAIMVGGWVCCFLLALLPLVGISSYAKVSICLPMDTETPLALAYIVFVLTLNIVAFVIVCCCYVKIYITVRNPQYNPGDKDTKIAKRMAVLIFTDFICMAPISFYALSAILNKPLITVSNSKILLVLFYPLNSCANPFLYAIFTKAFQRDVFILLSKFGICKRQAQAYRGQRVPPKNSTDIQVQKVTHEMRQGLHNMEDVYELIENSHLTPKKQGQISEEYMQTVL
Chain of Androgen receptor (Homo sapiens) (P10275 whole entry, looked up): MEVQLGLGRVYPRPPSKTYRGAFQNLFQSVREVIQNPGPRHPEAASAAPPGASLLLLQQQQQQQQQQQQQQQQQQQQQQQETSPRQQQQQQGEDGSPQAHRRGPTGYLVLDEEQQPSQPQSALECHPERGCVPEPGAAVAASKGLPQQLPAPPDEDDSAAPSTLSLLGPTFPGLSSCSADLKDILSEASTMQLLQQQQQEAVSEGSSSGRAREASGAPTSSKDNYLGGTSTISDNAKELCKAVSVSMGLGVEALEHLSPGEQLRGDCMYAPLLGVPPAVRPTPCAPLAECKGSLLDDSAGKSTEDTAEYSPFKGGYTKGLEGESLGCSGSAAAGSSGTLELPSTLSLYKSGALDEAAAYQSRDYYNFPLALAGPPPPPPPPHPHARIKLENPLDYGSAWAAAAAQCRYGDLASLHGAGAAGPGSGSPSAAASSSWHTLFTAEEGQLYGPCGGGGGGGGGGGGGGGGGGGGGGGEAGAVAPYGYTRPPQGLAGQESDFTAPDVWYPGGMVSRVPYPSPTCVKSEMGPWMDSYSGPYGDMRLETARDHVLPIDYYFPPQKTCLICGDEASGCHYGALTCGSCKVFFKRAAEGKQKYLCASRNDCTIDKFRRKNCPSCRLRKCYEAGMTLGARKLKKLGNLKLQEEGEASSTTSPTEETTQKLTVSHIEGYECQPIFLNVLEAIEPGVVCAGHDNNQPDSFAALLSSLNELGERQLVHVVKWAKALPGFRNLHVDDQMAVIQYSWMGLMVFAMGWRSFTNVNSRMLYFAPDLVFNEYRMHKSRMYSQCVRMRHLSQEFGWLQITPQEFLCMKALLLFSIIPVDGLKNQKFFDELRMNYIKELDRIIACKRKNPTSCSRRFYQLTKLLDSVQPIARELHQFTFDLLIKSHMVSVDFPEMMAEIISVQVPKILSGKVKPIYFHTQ
Chain of Estrogen receptor beta (Homo sapiens) (Q92731 whole entry, looked up): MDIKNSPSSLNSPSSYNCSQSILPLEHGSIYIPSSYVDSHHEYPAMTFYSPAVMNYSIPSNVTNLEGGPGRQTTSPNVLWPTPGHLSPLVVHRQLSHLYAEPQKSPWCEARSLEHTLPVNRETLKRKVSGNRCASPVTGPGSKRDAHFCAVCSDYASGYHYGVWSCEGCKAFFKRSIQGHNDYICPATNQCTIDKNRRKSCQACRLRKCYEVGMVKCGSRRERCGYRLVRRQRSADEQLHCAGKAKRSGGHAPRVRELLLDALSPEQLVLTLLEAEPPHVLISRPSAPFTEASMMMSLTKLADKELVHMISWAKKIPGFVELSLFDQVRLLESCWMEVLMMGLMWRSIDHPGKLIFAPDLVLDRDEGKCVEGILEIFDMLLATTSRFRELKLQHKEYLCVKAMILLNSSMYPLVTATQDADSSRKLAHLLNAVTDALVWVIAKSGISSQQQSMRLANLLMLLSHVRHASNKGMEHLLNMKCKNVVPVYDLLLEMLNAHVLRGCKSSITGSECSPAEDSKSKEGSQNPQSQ

With `N=C1N=C(N)c2cc3ccccc3cc21`, the Potency entry in test [1], in [2], in [3] and in test [9] was “inactive” throughout. Also, the Potency in test [4] is 27.3 µM (active); in test [5], 24.3 µM (active); in test [6], 0.969 µM (active); in [7], 21.7 µM (active); in test [8] it was 38.6 µM (active).
On to `Oc1ccc(Cl)cc1Sc1cc(Cl)ccc1O`, for which the Potency result in test [1], in test [2], in [3], in [10] and in test [9] was “inactive” each time. Further, the Potency in test [4] is 30.6 µM (active) and inactive; in test [5], 30.6 µM (active) and inactive; in test [6], 26.6 µM (active); in [11], 21.6 µM (active) and 26.6 µM (active); in test [7], 48.5 µM (active) and 29.8 µM (active); in test [8], 48.5 µM (active). Further, the Potency in test [12] is 29.8 µM (active).
With `O=c1[nH]sc2ccccc12`, the Potency in [13] was 54.5 µM (active); in [5] it was 17.2 µM (active); in [6], 0.969 µM (active); in test [7], 19.3 µM (active); in test [8], 27.3 µM (active); in [16] it was 68.6 µM (active). The Potency result in test [3], in [10], in [14] and in test [9] was “inactive” in each case. In addition, the result in [15] was inactive.
As to `Cc1c(C)c2c(c(C)c1OC(=O)CCC(=O)O)CC[C@@](C)(CCC[C@H](C)CCC[C@H](C)CCCC(C)C)O2`, the Potency result in test [1], in [2], in [3], in test [4], in [6] and in test [16] was “inactive” in each case. Further, the Potency entry in [12] and in test [17] was “inactive” throughout. Further, the Potency in test [11] was 27.6 µM (active); in [7], 1.95 µM (active). Besides, in test [15], the molecule was classed as inactive.
Regarding `CCOC(=O)/C=C(C)/C=C/C=C(C)/C=C/c1c(C)cc(OC)c(C)c1C`, the Potency result in [1], in test [2], in test [3], in test [10], in [6] and in [7] was “inactive” each time. Also, the Potency result in test [8], in [9], in [16] and in [17] was “inactive” in each case. In test [15], the call was inactive.
Consider `CCc1oc2ccccc2c1C(=O)c1cc(Br)c(O)c(Br)c1`, for which the Potency entry in [1], in [2], in test [3], in test [4], in test [5] and in [10] was “inactive” each time. The Potency entry in test [6], in [18], in [8], in test [9], in [16] and in [12] was “inactive” each time. Besides, the molecule was classed as inactive in test [15].
For the molecule `CN1CCC(Nc2ncc3ncnc(Nc4ccc(F)c(Cl)c4)c3n2)CC1`, the Potency is 11.2 µM (active) in test [1]; 29.8 µM (active) in [4]; 6.68 µM (active) in test [6]; 11.9 µM (active) in [7]; 29.8 µM (active) in test [16]. The Potency result in test [2], in test [3], in test [10] and in test [18] was “inactive” in each case. In addition, the result in [15] was inactive.
`CN(C)[C@@H]1C(=O)C(C(N)=O)=C(O)[C@@]2(O)C(=O)C3=C(O)c4c(O)ccc(Cl)c4[C@@H](O)[C@H]3C[C@@H]12`: the Potency result in test [1], in [2], in test [3], in [5], in [6] and in [14] was “inactive” each time. Also, the Potency entry in test [11], in [7], in test [8], in test [16], in test [12] and in [17] was “inactive” throughout. In test [15], the outcome was inactive.

Values taken from PubChem BioAssay (Tox21).
